From PubChem BioAssay
Tau fibril ThT – qHTS for Inhibitors of Tau Fibril Formation, Thioflavin T Binding. Microtubule-associated protein tau (Homo sapiens), P10636. recombinant tau K18 P301L, heparin-induced fibrillization, ThT fluorescence. Potency, µM (highest dose often 57.4 µM), without a hit: top-dose activity, negative = inhibition, most hits filed as inhibitors. hit rate 2.1% among 270,000. AID 1460, 2008; further: nearly all actives have a fitted effect of over 55% in size
Target sequence (P10636 561-689 P618L limits assumed): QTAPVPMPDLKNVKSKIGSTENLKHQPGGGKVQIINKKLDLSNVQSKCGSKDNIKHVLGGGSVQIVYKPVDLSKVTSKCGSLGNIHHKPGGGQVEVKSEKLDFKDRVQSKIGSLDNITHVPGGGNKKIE
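Aggregation was driven by heparin (20 uM final) acting on recombinant tau […] bearing P301L in 100 mM sodium acetate pH 7; fibrils were detected with Thioflavin T.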
Tau FP inhib – qHTS for Inhibitors of Tau Fibril Formation, Fluorescence Polarization; Microtubule-associated protein tau (Homo sapiens), P10636; Potency, µM (highest dose often 57.7 µM), without a hit: at the top dose activity, negative = inhibition, actives largely listed as inhibitors; hit rate 0.39% among 280,000; K18 P301L tau heparin fibrillization, Alexa594 FP, 6 h; further: nearly all actives have a fitted effect of over 55% in size
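Steps: dispense K18 P301L tau (15 uM plus 0.24 uM Alexa 594 tracer, final) in pH 7 sodium acetate; add compound; add heparin (20 uM final); incubate 6 hr, 37 C; add ThT (30 uM final); after 1 hr ambient, read FP.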
Tau fluor cs – Counterscreen qHTS for Inhibitors of Tau Fibril Formation, Fluorescence Polarization; Potency, µM (series often up to 57.7 µM), inactives show at the top dose activity change, negative = decrease; tau K18 P301L Alexa594 fluorescence, heparin fibrillization; AID 1463, 2008; hit rate 0.93% among 280,000; further: nearly all actives have a fitted effect of over 55% in size
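Human tau K18 P301L (15 uM unlabeled, 0.24 uM Alexa 594-labeled) in 100 mM sodium acetate pH 7 with 20 uM heparin, 6 hr at 37 C. ThT 30 uM added, 1 hr ambient; Alexa 594 FP and total fluorescence read at 555/632 nm.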
TR SRC2 fluor cs – Total Fluorescence Counterscreen for Inhibitors of the Interaction of Thyroid Hormone Receptor and Steroid Receptor Coregulator 2 | AID 1479, 2009 | TRb/SRC2 Texas Red total fluorescence interference | Potency, µM (titrated, usually from 106 µM), for inactives: top-dose fluorescence change, negative = quenching | hit rate 0.29% among 280,000; active means well fitted curve in either direction with a large enough effect; inconclusive means small, poorly fitted or top-dose-only effect
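Flags fluorescent or light-absorbing compounds by total fluorescence, S + 2P, at 555 nm excitation and 632 nm emission. Mixture: 20 nM Texas Red SRC2 peptide, 0.6 uM human TRb LBD, 1 uM T3, 5% DMSO; compound exposure 5 h at ambient temperature.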
TRb SRC2 PPI – qHTS for Inhibitors of the Interaction of Thyroid Hormone Receptor and Steroid Receptor Coregulator 2 | Thyroid hormone receptor beta (Homo sapiens), P10828 | hit rate 0.065% among 280,000 | TRbeta-SRC2 peptide binding, fluorescence polarization; receptor liganded with 1 µM T3 | Potency, µM (top dose mostly 106 µM), without a hit: top-dose activity change, negative = inhibition, hits mostly inhibitors;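 further: plate controls were bound peptide for no effect and peptide without receptor for full effect; nearly all actives have a fitted effect of over 50% in size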
Target sequence (P10828 whole entry, looked up): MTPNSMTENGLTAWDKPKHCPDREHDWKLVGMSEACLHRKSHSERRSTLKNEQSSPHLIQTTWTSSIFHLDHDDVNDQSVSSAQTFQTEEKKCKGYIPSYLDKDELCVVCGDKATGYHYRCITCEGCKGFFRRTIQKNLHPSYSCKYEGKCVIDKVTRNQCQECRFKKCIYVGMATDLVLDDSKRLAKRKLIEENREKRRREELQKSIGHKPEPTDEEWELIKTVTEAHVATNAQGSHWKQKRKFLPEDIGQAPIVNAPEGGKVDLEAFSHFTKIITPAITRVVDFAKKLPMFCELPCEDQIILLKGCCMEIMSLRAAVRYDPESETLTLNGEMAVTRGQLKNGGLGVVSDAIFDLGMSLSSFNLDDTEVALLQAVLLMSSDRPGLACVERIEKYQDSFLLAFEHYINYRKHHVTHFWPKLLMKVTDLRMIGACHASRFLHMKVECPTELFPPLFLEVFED
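Polarization signal, normalized between peptide-alone and full complex controls, measured compound effects on T3-liganded human TRb LBD (0.6 uM) binding 20 nM Texas Red SRC2 peptide after 5 hr.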
An asterisk follows results filed as active; ? = inconclusive; . = no result shown; [ ] = dose if it differs, or a comment. Rows were chosen to be rich in hits. Some 3.1% of all compounds tested hit in one or more screens of this group. Unless noted, the call rests on the fitted dose curve; in most records, active means well fitted curve in the direction sought with a large enough effect; inconclusive means small, poorly fitted or top-dose-only effect, or another doubt; inactive means no such curve, though single readings can be large; an effect the other way counts as inactive or inconclusive. Unless noted, on the % scale 0 is the no-effect control and ±100 the full control effect; potency means the concentration at half of the fitted maximal effect.

SMILES	Tau fibril ThT	Tau FP inhib	Tau fluor cs	TR SRC2 fluor cs	TRb SRC2 PPI
Cc1[nH]c2ccccc2c1Cc1nnc(SCc2ccccc2)o1	?	?	17.8µM*[quencher]	-1.7%	4.5%
COC1(OC)N=C(NC(=O)Nc2ccccc2)C2(C#N)C(c3ccccc3)C12C#N (stereo unspecified)	20µM*	?	-25.3%	1.6%	-1.8%
CCCc1ccc(Oc2cn[nH]c2-c2ccc(O)c(C)c2O)cc1	25.1µM*	-6.0%	14.1µM*[quencher]	-3.9%	-4.3%
CCOC(=O)c1c(NC(=O)Cc2coc3cc(C)ccc23)sc2c1CCCC2	?	-4.1%	-19.6%	0.1µM*[quencher]	?
COC(=O)/C(=C/Nc1ccccc1)[N+](=O)[O-]	-13.5%	-3.1%	-6.5%	1.0%	-5.4%
Cc1c(C(=O)Nc2ccc(C(C)C)cc2)sc2nc3n(c(=O)c12)CCC3	-7.8%	-8.7%	-12.3%	?	-4.7%
COc1ccc(-c2nnc(SCc3cc(=O)c4cc(C)cc(C)c4[nH]3)n2C)cc1	-16.6%	1.9%	0.1%	-1.4%	-4.0%
CCOC(=O)C1=C(O)c2ccccc2C(=O)/C1=C\c1ccc(C)cc1	14.1µM*	?	-16.2%	-3.6%	-1.1%
CC1CCN(c2ccc(-c3cccc(NS(=O)(=O)c4ccc(F)cc4F)c3)nn2)CC1	-3.9%	-6.6%	-19.1%	8.91µM*[quencher]	-19.3%
CCOC(=O)c1c(-c2ccc(C)cc2)csc1NC(=O)c1cc2ccccc2oc1=O	-15.5%	5.1%	-1.0%	-2.8%	-9.1%
Cc1ccc(Cl)cc1-n1nnc(-c2nsc(NC(=O)c3ccccc3Cl)n2)c1C	-9.7%	-5.4%	-13.5%	4.0%	1.0%
O=C1NC(=S)S/C1=C\c1coc2ccccc2c1=O	7.94µM*	-8.3%	-4.1%	14.2%	-23.5%
O=c1c2ccccc2sn1-c1ccc(S(=O)(=O)N2CCCC2)cc1	11.2µM*	?	-16.1%	.	.
COc1ccccc1-c1c(C)nn2c(N3CCN(c4cccc(Cl)c4)CC3)cc(C)nc12	?	?	-14.2%	2.6%	-0.7%
NC(=O)CC(NC(=O)c1ccccc1)c1ccc(NCCOc2ccccc2)c([N+](=O)[O-])c1 (stereo unspecified)	12.6µM*	5.5%	-15.0%	-1.4%	7.5%
N#C/C(=C\c1ccc(N2CCOCC2)o1)C(=O)NC1CCCCC1	?	2.1%	-20.1%	0.3%	-0.8%
CC(=O)c1cc(NC(=O)c2cccc(C(F)(F)F)c2)c(=O)oc1/C=C/N(C)C	?	-2.0%	-5.5%	0.5%	-3.0%
CC1=NOC2(C1)N(C)c1ccccc1C2(C)C (stereo unspecified)	9.2%	-3.2%	7.1%	2.2%	-14.2%
Cc1cccc(N2CCN(c3ccc(NC(=O)/C=C(/C(=O)O)c4ccccc4)cc3)CC2)c1	8.91µM*	?	?	9.5%	-10.0%
Cc1ccc(NC(=O)c2cc3c(s2)CCCC3)cc1S(=O)(=O)Nc1ccccc1Cl	-3.3%	?	-27.1%	-3.4%	0.5%
COc1ccccc1CN1C(=O)CN(C2CCCCCC2)C(=O)C1c1ccc(C)cc1 (stereo unspecified)	-5.3%	-1.3%	-1.8%	0.1%	-7.8%
COc1ccc(-n2sc3c(c2=S)-c2cc(OC)ccc2NC3(C)C)cc1	?	?	7.94µM*[quencher]	-6.1%	-5.4%
COc1cc(C2Nc3cccc4cccc(c34)N2)cc(OC)c1O	15.8µM*	?	4.47µM*[quencher]	-0.4%	-6.3%
O=[N+]([O-])c1cccc(-c2csc(Nc3ccccc3)n2)c1	?	13.1%	25.1µM*[quencher]	-2.1%	-2.9%
O=C(Nc1nc(-c2cccnc2)cs1)c1cccc([N+](=O)[O-])c1	-7.2%	3.6%	-7.1%	1.9%	3.5%
SMILES	Tau fibril ThT	Tau FP inhib	Tau fluor cs	TR SRC2 fluor cs	TRb SRC2 PPI
COC(=O)/C=C/C(C)=C/C=C/C(C)=C/C=C/C=C(C)/C=C/C=C(C)/C=C/C(=O)O	12.6µM*	?	-23.1%	-2.1%	-3.7%
Cc1ccc(N2C(=O)C(CC(=O)Nc3cccc(F)c3)N(CCc3ccccc3F)C2=O)cc1 (stereo unspecified)	15.5%	?	?	-2.0%	4.5%
CCc1ccccc1NC(=O)N1CC(C)Sc2ccccc21 (stereo unspecified)	-13.9%	-1.2%	-15.9%	-1.8%	4.3%
O=C(O)c1ccc2c(c1)C1C=CCC1C(c1ccncc1)N2 (stereo unspecified)	25.1µM*	?	?	-8.0%	5.8%
CC(=O)Nc1sc(N/N=C\c2ccc(O)cc2)nc1-c1cccs1	14.1µM*	-9.1%	?	-0.2%	1.6%
COc1ccc(-c2csc(-c3c(N)c(C(=O)c4ccccc4)n4ccccc34)n2)cc1OC	?	?	?	-4.2%	10.4%
Cc1ccc(CNC(=O)CSc2ncc3c(n2)-c2ccc(Cl)cc2N(Cc2ccccc2)S3(=O)=O)cc1	17.1%	-13.0%	-6.2%	1.1%	6.0%
CCc1c(C)nc2nncn2c1Nc1ccc(Cl)cc1	0.6%	1.7%	1.7%	-2.1%	0.3%
N[C@@H](Cc1c[nH]c2ccc(O)cc12)C(=O)O	28.2µM*	?	?	-0.6%	3.1%
CC(=O)c1ccc(-c2ccc(C3C4C=CCCC4(C)C(=O)N3Cc3ccccc3)c(F)c2)cc1 (stereo unspecified)	.	.	.	0.0%	-1.1%
CCOC(=O)C1=C(O)/C(=C\c2ccc(OC)c(OC)c2)N=C1C	?	?	0.1%	-2.5%	-10.8%
CCOC(=O)c1ccc(N2C(=O)c3[nH]nc(-c4ccccc4)c3C2c2cccs2)cc1 (stereo unspecified)	0.5%	?	?	-2.3%	4.1%
CCOc1ccc2nc(/N=C/c3c(C)[nH]n(-c4ccc(C)cc4)c3=O)sc2c1	?	-1.5%	-27.1%	-4.8%	-4.8%
CCOC(=O)C1=C(N)n2c(s/c(=C/c3ccco3)c2=O)=C(C(=O)OC)C1c1ccco1 (stereo unspecified)	14.1µM*	-18.3%	-25.9%	-28.8%	14.6%
CS(C)=O	.	.	.	1.7%[1.3e+05 µM]	-1.4%[1.3e+05 µM]
CC(=O)Oc1cccc(/C=C2\C=C(c3ccc(C)cc3)OC2=O)c1	?	-7.8%	-14.7%	-3.5%	-1.8%
CC(C)C[C@H](NC(=O)[C@H](CC(C)C)NC(=O)[C@@H](Cc1c[nH]c2ccccc12)NC(=O)[C@H](Cc1ccccc1)NC(=O)[C@@H](Cc1c[nH]c2ccccc12)NC(=O)[C@H](CCC(N)=O)NC(=O)[C@H](CCC(N)=O)NC(=O)[C@@H]1CCCN1C(=O)[C@H](CCCCN)NC(=O)[C@@H]1CCCN1C(=O)[C@@H](CCCNC(=N)N)NC(=O)[C@@H]1CCCN1C(=O)CNC(=O)[C@H](CC(C)C)NC(=O)[C@H](CC(C)C)NC(=O)[C@H](Cc1ccc(O)cc1)NC(=O)CNC(=O)[C@H](C)NC(=O)[C@H](CO)NC(=O)[C@H](CC(N)=O)NC(=O)[C@H](CC(C)C)NC(=O)[C@@H](NC(=O)[C@H](Cc1c[nH]c2ccccc12)NC(=O)CN)[C@@H](C)O)C(N)=O	.	.	.	1.5%	10.2%
CCN1CC=C2C(C#N)=C(N)C(C#N)(C#N)C(c3cc(Cl)ccc3Cl)C2C1 (stereo unspecified)	12.6µM*	?	-24.6%	9.5%	-13.8%
N#C/C(=C\c1c(Oc2ccc(Br)cc2)nc2ccccn2c1=O)c1nc2ccccc2s1	?	?	-26.0%	-80.7%[1.83 µM]	-29.1%[1.83 µM]
O=C(CS(=O)c1ccccc1[N+](=O)[O-])Oc1ccc(Br)cc1 (stereo unspecified)	?	?	?	-4.0%	-3.8%
COC(=O)C1=C(C)N(Cc2ccc(C)cc2)C(=O)/C1=C\c1ccc(O)c(OC)c1	14.1µM*	?	?	3.2%	-0.7%
COCCNC(=O)Nc1ccc2nc(-c3cccs3)c(-c3cccs3)nc2c1	?	15.8µM*	15.8µM*[quencher]	-0.6%	1.0%
COc1cc(OC)cc(C(=O)Nc2ccc3nc(N4CCC(C)CC4)cc(C)c3c2)c1	?	?	3.98µM*[quencher]	-3.7%	3.8%
O=C(/C=C/NNC(=O)c1ccccc1)c1ccc(Br)cc1	25.1µM*	0.5%	?	1.1%	-20.9%
